Screen size: about 320,000 compounds; about 55 (0.02%) were called active. About 3% were inconclusive and are not listed. Rule as the data show it: active = potentiation above about 80%; inconclusive = between about 30% and that limit; inactive = weaker than that. The entries come from a sample that favours actives as a whole.
Each compound was assayed against Transient receptor potential cation channel subfamily V member 1 (Homo sapiens) (UniProt Q8NER1) (assay: HTS Assay for Compounds that Act as Potentiators of the Vanilloid Receptor 1). Details: TRPV1-expressing cells, Fluo-8 calcium influx, capsaicin EC20 potentiation; at 8.33 µM; active compounds read high.
Text: The transient receptor potential ion channel, family V, number 1, (TRPV1) is one of the most important molecular transducers of painful stimuli and a potential target for analgesic drug development. Although recent clinical trials with orthosteric antagonists have not produced a successful drug because of a hyperthermia side effect and their tendency to block thermal noxious pain, this ion channel is undeniably well placed in the pain pathway, and the idea of blocking pain signals before they enter the CNS is an excellent concept and of proven efficacy when TRPV1 agonists are used. We propose a new approach involving allosteric modulation to impose an activity-dependent constraint within the context of inflammation and tissue damage that would alter the responsiveness of the channel in a way that an orthosteric vanilloid antagonist cannot achieve. We believe that the allosteric modulator approach has not been explored for this target. The main goal of this proposal is to identify additional, new, potent allosteric modulators of TRPV1 that can be used to investigate TRPV1 function. Our recent report provides evidence of proof of concept, but the compounds are just at the edge of utility in terms of potency. […] The question of whether they can be used as analgesic agents is complex, but if suitable compounds are identified then testing for analgesic properties will be conducted. NIH Chemical Genomics Center [NCGC] NIH Molecular Libraries Probe Centers Network [MLPCN] MLPCN Grant: MH089480-1A1 Assay Submitter (PI): Michael Iadarola, National Institute of Dental and Cranofacial Research
Upon TRPV1 activation in TRPV1 cells, the channel opens and extracellular cations flow through the channel into the cytosol. A calcium binding dye (Fluo-8) becomes fluorescent when bound to calcium. This dye is pre-loaded into cells and is used as a marker for calcium influx. The amount of accumulated calcium is precisely quantified using the FDSS kinetic reader and the calcium dye. For the HTS assay, freshly prepared cells are plated at a density of 2000/well in 3 ul medium in 1536-well plates and cultured overnight at 35.5C. Cells will be loaded with 1 ul of the homogeneous calcium dye (ABD Bioquest) at room temperature for 40 to 90 minutes. Plates will be loaded into the FDSS kinetic reader and a 1 sec / cycle for 10 second baseline signal will be measured. Compound library will then be added with a pintool at 23 nl and measured kinetically for 3 minutes. This portion of the read is considered the agonist portion of the screen. Following the 3 minutes of incubation, an on board pipettor will deliver 1 ul of capsaicin for a final concentration equal to the EC20. Signal will be measured kinetically for an additional 2 minutes. This portion of the read is considered the allosteric enhancer portion of the screen. The FDSS reader has a standard filter set capable of measuring calcium bound Fluo-8 (ex=480 and em=520 nm).
Also: 0% is about no effect.

Transient receptor potential cation channel subfamily V member 1 (Homo sapiens), sequence (Q8NER1 whole entry, looked up): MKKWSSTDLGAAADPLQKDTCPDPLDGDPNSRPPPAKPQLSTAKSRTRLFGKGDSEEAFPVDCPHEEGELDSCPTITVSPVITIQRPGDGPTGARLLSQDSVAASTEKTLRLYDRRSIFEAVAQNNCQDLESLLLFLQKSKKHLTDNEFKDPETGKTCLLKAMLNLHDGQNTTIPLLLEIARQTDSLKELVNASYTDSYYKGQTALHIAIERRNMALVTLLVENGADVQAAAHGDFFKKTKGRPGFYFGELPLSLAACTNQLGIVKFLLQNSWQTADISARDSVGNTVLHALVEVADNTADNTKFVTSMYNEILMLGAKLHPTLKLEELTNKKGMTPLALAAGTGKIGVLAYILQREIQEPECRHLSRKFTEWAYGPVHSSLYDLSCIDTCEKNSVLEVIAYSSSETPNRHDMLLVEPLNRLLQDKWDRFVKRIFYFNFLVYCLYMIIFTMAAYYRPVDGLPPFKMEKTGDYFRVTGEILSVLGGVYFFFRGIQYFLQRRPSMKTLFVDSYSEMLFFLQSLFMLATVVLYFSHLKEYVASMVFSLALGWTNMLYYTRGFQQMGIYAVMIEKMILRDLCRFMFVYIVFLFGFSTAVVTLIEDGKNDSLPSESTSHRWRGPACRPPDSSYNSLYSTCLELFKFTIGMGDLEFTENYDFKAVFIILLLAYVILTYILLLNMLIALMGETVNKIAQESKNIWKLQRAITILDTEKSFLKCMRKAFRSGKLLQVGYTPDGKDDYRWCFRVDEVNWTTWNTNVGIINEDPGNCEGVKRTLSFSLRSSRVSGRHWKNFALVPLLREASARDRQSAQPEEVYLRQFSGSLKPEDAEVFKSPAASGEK

potentiation, inactive:
Cc1ccc(NC(=O)Cc2nc(COC(=O)C(C)NS(=O)(=O)c3ccc(C)cc3)cs2)cc1 (stereo unspecified) 1.83%
CCN(CC)CCN1C(=O)C(=O)/C(=C(/O)c2cnn(-c3ccccc3)c2C)C1c1cccs1 (stereo unspecified) -0.404%
COC(=O)c1cc(Oc2ccc(S(=O)(=O)N3CCOCC3)cc2[N+](=O)[O-])cc(C(=O)OC)c1 10.8%
Cc1noc(C)c1COc1ccc(C(=O)NCCOc2ccccc2)cc1 -13.4%
CN(c1ccccc1)S(=O)(=O)c1cccc(NC(=O)Cc2ccc(Cl)cc2)c1 -2.65%
CC(=O)c1sc(NC(=O)CCN2C(=O)C3CC=CCC3C2=O)nc1-c1ccccc1 (stereo unspecified) -6.85%
CCc1sc(C(=O)N2CCN(CC(=O)Nc3cccc(F)c3)CC2)cc1C -11.7%
COc1ccc(C(C[N+](=O)[O-])n2nc(C)cc2C)cc1 (stereo unspecified) 0.93%
O=C(NCCC1=CCCCC1)c1ccc(-n2cncn2)cc1 -28.9%
Cc1ccc(OCC(=O)N2CCN(S(=O)(=O)c3ccc(Cl)s3)CC2)cc1C -16.7%
CCC(C(=O)N1CCN(S(=O)(=O)c2sc(C(=O)O)c(C)c2C(=O)O)CC1)c1ccccc1 (stereo unspecified) -6.07%
Cc1ccc(C(=O)CN2C(=O)NC3(CCOc4ccccc43)C2=O)s1 (stereo unspecified) -10.3%
Cc1ccc(/C=C/C(=O)OCC(=O)Nc2cccnc2Cl)cc1 -11.8%
CN(CCOc1ccccc1)C(=O)c1cc(-c2ccco2)nc2ccccc12 1.05%
CCCCN1C(=O)C(=O)N(CC(=O)Nc2cccc(C(C)=O)c2)C1=O 6.11%
O=C(c1cc2ccccc2o1)N1CCN(S(=O)(=O)c2ccc(Cl)s2)CC1 -15.9%
O=S(=O)(c1cccs1)N1CCN(CCOc2ccccc2)CC1 -11.9%
O=C(Nc1cccc2cccnc12)C(F)(F)F 13.4%
COc1cc(C#Cc2ccc3cc(CCCO)oc(=O)c3c2)cc(OC)c1 2.73%
Cc1cc(C)cc(OCC(=O)OCC(=O)NC2CCCC2)c1 19.9%
O=S(=O)(NCCc1ccccn1)c1cc(Cl)cc(Cl)c1O 2.4%
COc1cccc(NC(=O)CN(C)CC(=O)c2c(N)n(Cc3ccccc3)c(=O)n(C)c2=O)c1 23.5%
O=C(CSc1nnc(Nc2ccccc2F)s1)NC1CCCC1 -7.27%
NS(=O)(=O)c1ccc(CNC(=O)c2cccc(S(=O)(=O)N3CCc4ccccc43)c2)cc1 23.8%
CSCCC(NC(=O)c1ccccc1)C(=O)N1CCN(Cc2ccc(Cl)cc2)CC1 (stereo unspecified) 10.6%
Cc1cccc(Nc2nnc(SCC(=O)c3c(N)n(C4CC4)c(=O)[nH]c3=O)s2)c1C 22.3%
CCOc1ncccc1C(=O)OCC(=O)Nc1cccc(S(=O)(=O)N2CCCCCC2)c1 -26.2%
O=C(COC(=O)c1ccccc1Cl)NC1CCCCCCC1 -4.06%
COc1ccc(C(C)(C)C)cc1NC(=O)CCN1C(=O)C2CCCCC2C1=O (stereo unspecified) -20%
COc1ccccc1/C=C/C(=O)OCC(=O)NC1CCCCCC1 -11.2%
COc1ccc(C)cc1NC(=O)CN1c2cccc3cccc(c23)S1(=O)=O -17.5%
CC(=O)N1CCN(S(=O)(=O)c2cccc(C(=O)NC3CCC(C)CC3)c2)CC1 (stereo unspecified) 0.313%
COc1ccc2c(C)cc(SCC(=O)NCC3CCCO3)nc2c1 (stereo unspecified) -8.57%
CCC1(C)NC(=O)N(CC(=O)N2CCN(c3cccc(Cl)c3)CC2)C1=O (stereo unspecified) -16.1%
CCN(CC)c1ccc(NC(=O)CN2C(=O)NC3(CCc4ccccc43)C2=O)cc1 (stereo unspecified) -5.69%
Cc1cc(C(=O)COc2ccccc2Cl)c(C)n1C1CC1 -5.33%
Cc1ccc(NC(=S)N(CCN2CCCCC2)Cc2ccco2)cc1C 2.55%
CC(C)(C)C(=O)CSc1ccc(S(=O)(=O)N2CCCC2)cn1 5.19%
COc1ccc(C(=O)OCC(=O)c2cc(C)n(CC3CCCO3)c2C)cc1[N+](=O)[O-] (stereo unspecified) 9.08%
COc1ccc(-c2nc3c(c(SCC(=O)Nc4ccc(C(=O)O)cc4)n2)Cc2ccccc2O3)cc1 15.9%
O=C(CN1CCCCC1)NC(=O)Nc1ccccc1F -35.8%
N#Cc1ccc(C(=O)OCC(=O)NC(=O)NC2CCCCC2)cc1 22.1%
CCOc1ccc(S(=O)(=O)N2CCCCC2)cc1NC(=O)CN1CCCC1c1cccs1 (stereo unspecified) -19.8%
COC(=O)c1sc2[nH]c(=S)n(N)c(=O)c2c1C -11.7%
Cc1ccc(S(=O)(=O)Nc2nc(CN3CCOCC3)nc3sc(C)c(C)c23)cc1 21.7%
COc1ccc(OC)c(/C=C/C(=O)c2ccc3c(c2)OCO3)c1 -3.4%

Source: PubChem BioAssay AID540277 (National Center for Advancing Translational Sciences (NCATS), 2011)
